Where “and” joins values, the source holds several entries; their conditions need not be identical. Equal values may be shown once. Compounds without any hit were thinned out: in the full panel of roughly 79,000, 15% have a hit. The source holds several records for some structures; these can differ, active in one and inactive in another. Calls of active or inactive are those of the source. Rule as the data show it: active = growth inhibition above about 70%; inactive = the rest.
Columns and labels:
[1] = NCI Yeast Anticancer Drug Screen. Data for the rad50 strain (AID 155);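 also: 0% = growth of vehicle-only cultures of the same strain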; details: S. cerevisiae rad50 strain growth inhibition; at 50.0 µM; stronger effect = higher value
Outline: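 Cells are treated with compound, grown, and their growth is then scored against vehicle-only cultures of the same repair-deficient yeast strain.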

[2] = NCI Yeast Anticancer Drug Screen. Data for the mec2-1 strain (AID 157); details: S. cerevisiae mec2-1 strain, at 50.0 µM, stronger effect = higher value
Outline: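 Compounds were applied to mec2-1 yeast cells. Their growth was then compared with that of vehicle-treated cultures to give growth inhibition.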

[3] = NCI Yeast Anticancer Drug Screen. Data for the sgs1 mgt1 strain (AID 161);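 also: 0% = growth of cultures given vehicle only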; details: S. cerevisiae sgs1 mgt1 strain, at 50.0 µM, stronger effect = higher value
Outline: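 Percent growth inhibition was derived by comparing compound-exposed mutant yeast with vehicle-exposed cultures. The strain carries alterations in DNA damage repair.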

[4] = NCI Yeast Anticancer Drug Screen. Data for the cln2 rad14 strain (AID 165);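 also: 0% = growth equal to vehicle treated cultures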; details: S. cerevisiae cln2 rad14 strain, at 50.0 µM, stronger effect = higher value
Outline: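 Strain: cln2 rad14 yeast, altered in cell cycle control and DNA damage repair. Read-out: growth inhibition vs vehicle.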

[5] = NCI Yeast Anticancer Drug Screen. Data for the bub3 strain (AID 167); details: S. cerevisiae bub3 mutant strain, at 50.0 µM, stronger effect = higher value
Outline: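 Part of a panel of yeast mutants defective in DNA damage repair or cell cycle regulation. Each strain is grown with compound, and inhibition is calculated relative to solvent-treated cultures.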

[6] = NCI Yeast Anticancer Drug Screen. Data for the mlh1 rad18 strain (AID 175); details: S. cerevisiae mlh1 rad18 strain growth inhibition; at 50.0 µM; stronger effect = higher value
Outline: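 A repair-deficient yeast strain is exposed to test compound, and growth is scored relative to vehicle-treated controls.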

| SMILES | growth inhibition [1] | growth inhibition [2] | growth inhibition [3] | growth inhibition [4] | growth inhibition [5] | growth inhibition [6] |
| --- | --- | --- | --- | --- | --- | --- |
| COCC1OC(OC)C(OC)C(OC)C1OC (configuration not stated) | -4.45% (inactive) and 3.1% (inactive) | -13% (inactive) and -0.5% (inactive) | 8.35% (inactive) and -0.1% (inactive) | -49.7% (inactive) and 1.25% (inactive) | -21.1% (inactive) and 1.3% (inactive) | -4.8% (inactive) and -4.25% (inactive) |
| Cc1ccc(C(O)(C(F)(F)F)C(O)(c2ccc(C)cc2)C(F)(F)F)cc1 (configuration not stated) | 36.8% (inactive) and 99.2% (active) | 1.9% (inactive) and 99.5% (active) | -12.8% (inactive) and 99.3% (active) | -10.2% (inactive) and 99.4% (active) | -8.85% (inactive) and 99.3% (active) | -5.75% (inactive) and 99% (active) |
| COc1ccc(C(O)C(NCCO)c2ccc(OC)cc2)cc1 (configuration not stated) | 8.85% (inactive) and -3.55% (inactive) | 12.8% (inactive) and -7.35% (inactive) | 42.7% (inactive) and -3.7% (inactive) | -37.6% (inactive) and -16.8% (inactive) | -2.25% (inactive) and 0.05% (inactive) | 15.7% (inactive) and -28.1% (inactive) |
| CCCC(=O)Oc1ccccc1C(C)C | 12.5% (inactive) and 2.75% (inactive) | 11.9% (inactive) and -21.8% (inactive) | 11% (inactive) and -5.25% (inactive) | 14.1% (inactive) and -8.9% (inactive) | 6.8% (inactive) and -0.15% (inactive) | 1.65% (inactive) and -19.6% (inactive) |
| C=Cc1c(C)c2cc3[nH]c(cc4nc(cc5nc(cc1[nH]2)C(C)=C5CCC(=O)O)C(CCC(=O)O)=C4C)c(C)c3C=C | 6.5% (inactive) and 13% (inactive) | 1.5% (inactive) and -13.3% (inactive) | 9.05% (inactive) and 12.7% (inactive) | 10.2% (inactive) and 10.5% (inactive) | 0.65% (inactive) and -0.1% (inactive) | 32.6% (inactive) and 27.1% (inactive) |
| O=C1C=CC(=O)O1 (tested in a mixture with another compound) | 13.5% (inactive) and 5.85% (inactive) | 18% (inactive) and 1.85% (inactive) | 10.6% (inactive) and 2.55% (inactive) | 38.1% (inactive) and 4.45% (inactive) | 30.9% (inactive) and 17% (inactive) | 22.4% (inactive) and 13.3% (inactive) |
| CCC(N)C(=O)O (configuration not stated) | -0.4% (inactive) and 5.25% (inactive) | -31.6% (inactive) and 6.85% (inactive) | 1.75% (inactive) and -11.3% (inactive) | 8.55% (inactive) and 9.4% (inactive) | -9.75% (inactive) and -14.9% (inactive) | -10.8% (inactive) and -0.8% (inactive) |
| N#CC1OC1c1cccc[n+]1[O-] (configuration not stated) | 9.05% (inactive) and 4.6% (inactive) | -7.8% (inactive) and -3.3% (inactive) | 0.85% (inactive) and -8.7% (inactive) | -45.9% (inactive) and -29.5% (inactive) | -11.7% (inactive) and -13.9% (inactive) | -3.15% (inactive) and 8.5% (inactive) |
| O=C(NCc1ccccc1)C1C(=O)C(=O)N(Cc2ccccc2)C1=O (configuration not stated) | -29.4% (inactive) and 4.55% (inactive) | -22.6% (inactive) and 0.8% (inactive) | -12.2% (inactive) and -8.45% (inactive) | 2% (inactive) and 14% (inactive) | -8.8% (inactive) and -3.45% (inactive) | -36% (inactive) and 2.6% (inactive) |
| CCOc1ccc(C(C)=O)cc1 | 10.7% (inactive) and -0.6% (inactive) | 5.25% (inactive) and 3.75% (inactive) | 5.85% (inactive) and 3.85% (inactive) | 10.9% (inactive) and 1.45% (inactive) | 5.5% (inactive) and 3.65% (inactive) | -2.05% (inactive) and -7.45% (inactive) |
| Nc1nc(N)c2ncn(C3OC(CO)C(OC4OC(CO)C(O)C(O)C4O)C(O)C3O)c2n1 (configuration not stated) | -0.55% (inactive) and -12.2% (inactive) | 12.8% (inactive) and 7.45% (inactive) | 2.45% (inactive) and -27.6% (inactive) | -2.65% (inactive) and -19.2% (inactive) | 1.8% (inactive) and -17.8% (inactive) | 22.3% (inactive) and -10.3% (inactive) |
| CN(C)CC1COC2Cc3ccccc3C1O2 (configuration not stated) | -43.2% (inactive) and -0.75% (inactive) | -22.1% (inactive) and -20.2% (inactive) | -17.2% (inactive) and -1.65% (inactive) | -46.1% (inactive) and 20.9% (inactive) |  | -29.3% (inactive) and 1.95% (inactive) |
| C[n+]1cccc2ccccc21 | -17.1% (inactive) and -14% (inactive) | -11.8% (inactive) and -2.1% (inactive) | -40.5% (inactive) and -8.3% (inactive) | -10.7% (inactive) and -59% (inactive) | 11.5% (inactive) and 6.7% (inactive) | -11.6% (inactive) and -4.15% (inactive) |
| Cc1cc(C#N)c(=S)n(C2OC(CO)C(O)C(O)C2O)c1C (configuration not stated) | 7.4% (inactive) and 11.9% (inactive) |  | 14.2% (inactive) and 15.2% (inactive) | 7.25% (inactive) and -0.4% (inactive) | 7.8% (inactive) and 7.75% (inactive) | 24.6% (inactive) and 22.6% (inactive) |

Source: PubChem BioAssay (NCI)
